Measured values from PubChem BioAssay AID1159580 (chemical genetic matrix, 2015).
“And” between values parts separate entries of the source, which are not always exact repeats. Equal entries are not always repeated. Among all 5,500 compounds or so, about 2,000 (36%) were called active. Not shown: some 18% with an inconclusive outcome. Rule as the data show it: active = normalized growth mostly below about 0.91 (no sharp cut-off); inconclusive = no clear call, values can overlap the other calls; inactive = mostly above about 0.92. The list shows a part of the results.

Test: chemical genetic growth profiling, strain panel (AID 1159580);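 also: tested at 20 µM; growth read once vehicle control cultures reached saturation at 30 °C; 1 = growth at the plate median or of vehicle wells; lower values mean less growth of the strain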
Settings: S. cerevisiae deletion strains, growth OD

Measured: normalized growth

CC(C)(C)NCC(O)COc1cccc2c1C[C@H](O)[C@H](O)C2 (stereo not given in full)
inactive: locus YAL021C, strain ccr4, active compounds read low 0.99 | locus YAL026C, strain drs2, active compounds read low 1.01 | locus YAL030W, strain snc1, active compounds read low 0.995 | locus YBL061C, strain skt5, active compounds read low 1 | locus YBR009C, strain hhf1, active compounds read low 0.999 | locus YBR021W, strain FUR4, active compounds read low 1.03 | locus YBR023C, strain chs3, active compounds read low 1.01 | locus YBR171W, strain sec66, active compounds read low 1.01 | locus YBR229C, strain ROT2, active compounds read low 1.01 | locus YBR231C, strain swc5, active compounds read low 1 | locus YBR279W, strain paf1, active compounds read low 1 | locus YCL011C, strain gbp2, active compounds read low 1 | locus YCL016C, strain dcc1, active compounds read low 1 | locus YCL029C, strain bik1, active compounds read low 0.997 | locus YCL061C, strain MRC1, active compounds read low 1.01 | locus YCL069W, strain vba3, active compounds read low 1 | locus YCR088W, strain abp1, active compounds read low 1 | locus YDL005C, strain med2, active compounds read low 1.01 | locus YDL035C, strain GPR1, active compounds read low 0.983 | locus YDL040C, strain nat1, active compounds read low 0.999 | locus YDL074C, strain BRE1, active compounds read low 1.06 | locus YDL101C, strain DUN1, active compounds read low 0.999 | locus YDL134C, strain PPH21, active compounds read low 1 | locus YDL185W, strain tfp1, active compounds read low 0.96 | locus YDL192W, strain arf1, active compounds read low 0.982 | locus YDR001C, strain nth1, active compounds read low 1.01 | locus YDR069C, strain doa4, active compounds read low 1 | locus YDR101C, strain arx1, active compounds read low 1.05 | locus YDR137W, strain rgp1, active compounds read low 1.01 | locus YDR150W, strain NUM1, active compounds read low 0.992 | locus YDR159W, strain sac3, active compounds read low 1 | locus YDR162C, strain NBP2, active compounds read low 0.964 | locus YDR195W, strain ref2 0.999 | locus YDR297W, strain sur2, active compounds read low 1 | locus YDR318W, strain mcm21, active compounds read low 0.979 | locus YDR334W, strain swr1, active compounds read low 1.02 | locus YDR335W, strain msn5, active compounds read low 1 | locus YDR388W, active compounds read low 0.989 | locus YDR392W, strain spt3, active compounds read low 1.01 | locus YDR502C, strain sam2, active compounds read low 0.99 | locus YEL003W, strain gim4, active compounds read low 1 | locus YEL037C, strain rad23, active compounds read low 1.01 | locus YEL061C, strain CIN8 (second series), active compounds read low 1.01 | locus YEL061C, strain CIN8, active compounds read low 0.999 | locus YER015W, strain faa2, active compounds read low 0.999 | locus YER016W, strain bim1, active compounds read low 1.01 | locus YER110C, active compounds read low 0.976 | locus YER111C, strain swi4, active compounds read low 1 | locus YER155C, strain BEM2 (second series), active compounds read low 0.997 | locus YER155C, strain BEM2, active compounds read low 0.999 | locus YER167W, strain BCK2, active compounds read low 0.996 | locus YFR010W, strain ubp6, active compounds read low 1.02 | locus YGL078C, strain dbp3, active compounds read low 0.989 | locus YGL086W, strain mad1, active compounds read low 1.02 | locus YGL167C, strain pmr1, active compounds read low 1 | locus YGL173C, strain kem1, active compounds read low 1.01 | locus YGL227W, strain vid30, active compounds read low 1.01 | locus YGL240W, strain doc1, active compounds read low 1 | locus YGL248W, strain PDE1, active compounds read low 1.01 | locus YGL253W, strain hxk2, active compounds read low 1.02 | locus YGR135W, strain pre9, active compounds read low 0.951 | locus YGR229C, strain SMI1, active compounds read low 0.989 | locus YGR252W, strain gcn5, active compounds read low 0.986 | locus YHR013C, strain ard1, active compounds read low 1.03 | locus YHR027C, strain rpn1, active compounds read low 1 | locus YHR030C, strain SLT2, active compounds read low 0.992 and 1.02 | locus YHR079C, strain IRE1 (second series), active compounds read low 0.987 | locus YHR079C, strain IRE1, active compounds read low 1.01 | locus YHR094C, strain hxt1, active compounds read low 0.995 | locus YHR129C, strain ARP1, active compounds read low 0.991 | locus YHR142W, strain chs7, active compounds read low 1.01 | locus YHR200W, strain rpn10, active compounds read low 0.987 | locus YIL066C, strain RNR3, active compounds read low 1 | locus YIL073C, strain SPO22, active compounds read low 0.883 | locus YIL125W, strain kgd1, active compounds read low 0.998 | locus YIR030C, strain dcg1, active compounds read low 0.984 | locus YJL092W, strain hpr5, active compounds read low 1.01 | locus YJL095W, strain BCK1 (second series), active compounds read low 1.01 | locus YJL095W, strain BCK1, active compounds read low 1.02 and 1.04 | locus YJL115W, strain asf1, active compounds read low 1.02 | locus YJL129C, strain trk1, active compounds read low 1 | locus YJL134W, strain LCB3, active compounds read low 0.989 | locus YJL154C, strain vps35, active compounds read low 0.995 | locus YJL164C, strain tpk1, active compounds read low 1 | locus YJL166W, strain qcr8, active compounds read low 1 | locus YJL168C, strain set2, active compounds read low 1 | locus YJL187C, strain SWE1 (second series), active compounds read low 1.01 | locus YJL187C, strain SWE1, active compounds read low 1.01 | locus YJR043C, strain POL32, active compounds read low 1 | locus YJR066W, strain TOR1, active compounds read low 1
